PubChem BioAssay (Tox21)
Where “and” joins values, the source holds several entries; their conditions need not be identical. Equal values may be shown once. Records with an inconclusive call do not appear. Calls of active or inactive are those of the source. Calls follow the shape of the dose curve; as a rule, active = well fitted cell-killing curve with a large enough effect in the repeat runs; inconclusive = weak or mixed curves, or effect the other way; inactive = flat fitted curve, though single readings scatter.

Experiment: qHTS assay to identify small molecule agonists of the constitutive androstane receptor (CAR) signaling pathway - cell viability counter screen (AID 1224836); also: nearly all actives have a fitted effect of over 45% in size
Details: HepG2-CYP2B6-hCAR viability, CellTiter-Fluor, 23 h, PK11195 added to every well; series mostly up to 92.4 µM; viability change, negative = cytotoxic: at the top concentration
From the text: U.S. Tox21 Program National Center for Advancing Translational Sciences [NCATS] NIH Chemical Genomics Center [NCGC] U.S. Environmental Protection Agency [EPA] National Institutes of Environmental Health Sciences [NIEHS] National Toxicology Program [NTP] U.S. Food and Drug Administration [FDA] Tox21 Assay Overview: The constitutive androstane receptor (CAR) is a nuclear receptor which regulates multiple drug metabolizing enzymes (DMEs) and transporters. Activating CAR will generally increase the transcription and subsequent translation of CYP2B6 and CYP3A4. These two DMEs represent about 50% of the drug metabolizing potential in the body. […] Recently, there have also been studies performed indicating CARs role in energy metabolism and cancer therapy. Therefore, inducing CARs activity could have a potential effect on diabetes and cancer. Identifying environmental toxins and compounds which modulate CAR, through the use of the Tox21 10K compound collection, will be an important step in determining the toxicity and potential therapeutic effects these factors will have on the human body. To differentiate true CAR agonists from cytotoxic substances, the assay is multiplexed with a cell viability assay.
Tox21 Assay Protocol Summary: A double-stable (hCAR and CYP2B6-2.2kb) transfected cell line, derived from human hepatoma (HepG2) cells, was utilized for the duration of the quantitative high-throughput screens. The HepG2-CYP2B6-hCAR cells were dispensed at 2500 cells/4 uL/well in 1536-well white solid bottom plates using a Multidrop Combi. After the assay plates were incubated at 37 C/5% CO2 for 4 hrs, 23 nL of compounds at 15 concentrations (from 5-48 columns) or positive control (from 1 to 4 columns) were transferred to the assay plates using a Pintool station. One uL of PK11195 (final concentration = 0.75 uM) was added, using a Flying Reagent Dispenser, inside each well. After a 23 hr incubation period at 37 C/5% CO2, 1 uL of CellTiter-Fluor reagent was added into each well of the assay plates using a Flying Reagent Dispenser. The fluorescence intensity in the plates was then measured using a ViewLux plate reader.
% is scaled to controls: 0 for no effect and ±100 for the full control effect; potency is read from the fitted curve at half-maximal effect.

SMILES	viability change, negative = cytotoxic	Potency
O=[N+]([O-])c1ccc(Oc2ccc(C(F)(F)F)cc2[N+](=O)[O-])cc1	-8.63% (inactive)	
Cc1ccc(OP(=O)(Oc2ccccc2)Oc2ccccc2)cc1	0.437% (inactive)	
Nc1ccccc1C(=O)Oc1ccc2ccccc2c1	-2.18% (inactive)	
O=C(CBr)c1ccc(O)cc1	11.8% (inactive)	
[Cl][Sn]([c]1ccccc1)([c]1ccccc1)[c]1ccccc1		3.66 µM (active)
ClC1=C(Cl)[C@]2(Cl)[C@H]3[C@H]([C@H]4C=C[C@H]3C4)[C@@]1(Cl)C2(Cl)Cl	-10.5% (inactive)	
CN(CCCC(=O)c1cccnc1)N=O	2.46% (inactive)	
O=CC(Br)(Br)Br		30.5 µM (active)
BrCC(Br)c1ccccc1 (stereo not given)	5.8% (inactive)	
CCc1cc(C)cc(CC)c1-c1c(OC(=O)C(C)(C)C)n2n(c1=O)CCOCC2	-25.7% (inactive)	
COS(=O)(=O)c1ccc(C)cc1	13.8% (inactive)	
CN(C)CCc1c[nH]c2cccc(O)c12	-15.1% (inactive)	
CCOC(=O)CC(=O)CCl	-6.3% (inactive)	
Oc1ccc2ccc3cccc4ccc1c2c34	1.2% (inactive)	
CCCCOCN(C(=O)CCl)c1c(CC)cccc1CC	-16.3% (inactive)	
C[C@]12CC[C@@H]3c4ccc(OC(=O)N(CCCl)CCCl)cc4CC[C@H]3[C@@H]1CC[C@@H]2O	-1.61% [at 42.5 µM] (inactive)	
Fc1cccc(Cl)c1CCl	2.22% (inactive)	
NNC(=O)c1ccccc1	-3.19% (inactive)	
Cc1ccc(CCl)cc1	1.15% (inactive)	
CN(C)CCc1c[nH]c2ccc(O)cc12	-1.32% (inactive)	

SMILES	viability change, negative = cytotoxic	Potency
O=[N+]([O-])c1cc([N+](=O)[O-])c2ccccc2c1	-7.63% (inactive)	
N#CCCSCCC#N	-1.42% (inactive)	
Nc1ccc(Sc2ccc(N)cc2)cc1	0.586% (inactive)	
C[C@]12Cc3nonc3C[C@@H]1CC[C@@H]1[C@@H]2CC[C@@]2(C)[C@H]1CC[C@]2(C)O	-1.97% [at 42.5 µM] (inactive)	
CCOC(=O)C1(c2ccccc2)CCN(CCC(C#N)(c2ccccc2)c2ccccc2)CC1	-5.44% [at 42.5 µM] (inactive)	
Clc1ccc(C(c2ccccc2Cl)C(Cl)(Cl)Cl)cc1 (stereo not given)		inactive
ClC1=C(Cl)[C@]2(Cl)[C@@H]3[C@@H](Cl)[C@H](Cl)C[C@@H]3[C@@]1(Cl)C2(Cl)Cl	-13.2% (inactive)	
CCCCCCCCCCCCCCC(Br)C(=O)O (stereo not given)	-0.347% (inactive)	
O=C(CCl)Nc1ccccc1		48.6 µM (active)
CCCCCCCCCC[N+](C)(C)CCCCCCCCCC		43.3 µM (active)
CCOC(=O)OC1=C(c2cc(C)ccc2C)C(=O)NC12CCC(OC)CC2 (stereo not given)	-0.48% (inactive)	
O=C/C(Cl)=C(/Cl)C(=O)O		inactive
CCOC(=O)c1ccccc1S(=O)(=O)NC(=O)Nc1nc(Cl)cc(OC)n1	1.77% (inactive)	
CC1(C)[C@H](C(=O)O[C@H](C#N)c2cccc(Oc3ccccc3)c2)[C@@H]1/C=C(\Cl)C(F)(F)F		inactive
COC(=O)N(C(=O)N1CO[C@@]2(C(=O)OC)Cc3cc(Cl)ccc3C2=N1)c1ccc(OC(F)(F)F)cc1	5.15% (inactive)	
N#CSCSC#N		44.2 µM (active) and 48.1 µM (active)
O=[N+]([O-])c1ccc2ccc3cccc4ccc1c2c34	-7.27% (inactive)	
N#CC(Cl)Cl	-3.18% (inactive)	
N#C/C=C/C#N	-9.77% (inactive)	
O=c1c(C2CC(c3ccc(-c4ccc(Br)cc4)cc3)Cc3ccccc32)c(O)sc2ccccc12 (stereo not given)	-22.9% [at 42.5 µM] (inactive)	
